Each structure is given as a SMILES string. Values joined by “and” are separate entries in the source; they are usually repeats but may differ in a detail not shown here. Identical values can stand only once.

The values below come from ChEMBL document CHEMBL1961873, “Compounds: GSK PKIS; Assays: Nanosyn kinase panel” (2012).

Test [1] addresses Tyrosine-protein kinase receptor UFO (Homo sapiens) (UniProt P30530). As to conditions: at 1 µM.
Test [2] addresses Tyrosine-protein kinase Blk (Homo sapiens) (UniProt P51451). As to conditions: at 0.1 µM.
The target is the same in test [3]. As to conditions: at 1 µM.
The target in test [4] is T1, Cytoplasmic tyrosine-protein kinase BMX (Homo sapiens) (UniProt P51813).
T1 sequence (whole entry): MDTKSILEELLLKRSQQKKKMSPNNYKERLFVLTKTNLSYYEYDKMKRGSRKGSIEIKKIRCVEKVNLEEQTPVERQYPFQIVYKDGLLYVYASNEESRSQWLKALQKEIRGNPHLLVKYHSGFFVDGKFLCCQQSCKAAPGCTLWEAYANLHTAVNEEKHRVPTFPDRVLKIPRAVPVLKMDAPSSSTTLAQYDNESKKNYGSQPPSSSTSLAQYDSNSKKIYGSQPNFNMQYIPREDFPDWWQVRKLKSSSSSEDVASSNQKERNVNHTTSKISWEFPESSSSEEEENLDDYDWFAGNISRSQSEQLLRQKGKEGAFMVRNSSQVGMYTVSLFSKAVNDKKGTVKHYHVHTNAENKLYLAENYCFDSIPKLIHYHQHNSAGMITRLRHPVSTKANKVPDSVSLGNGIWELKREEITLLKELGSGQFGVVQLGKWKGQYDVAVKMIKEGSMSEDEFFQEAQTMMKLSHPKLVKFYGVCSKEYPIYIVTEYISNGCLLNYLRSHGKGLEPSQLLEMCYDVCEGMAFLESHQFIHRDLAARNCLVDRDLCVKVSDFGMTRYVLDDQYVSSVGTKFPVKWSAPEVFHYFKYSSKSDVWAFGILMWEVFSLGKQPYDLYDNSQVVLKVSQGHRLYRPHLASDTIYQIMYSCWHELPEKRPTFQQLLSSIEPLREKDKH
Particulars: at 0.1 µM.

For test [5], the target named is T1, Cytoplasmic tyrosine-protein kinase BMX (Homo sapiens). Particulars: at 1 µM.
In test [6] the target is Protein-tyrosine kinase 6 (Homo sapiens) (UniProt Q13882). Particulars: at 0.1 µM.
Test [7] shares this target. Particulars: at 1 µM.
In test [8] the target is Tyrosine-protein kinase BTK (Homo sapiens) (UniProt Q06187). Particulars: at 0.1 µM.
The target is the same in test [9]. As to conditions: at 1 µM.
For test [10], the target named is Tyrosine-protein kinase CSK (Homo sapiens) (UniProt P41240). Particulars: at 0.1 µM.
Test [11] has the same target. Particulars: at 1 µM.
The target in test [12] is T2, Discoidin domain-containing receptor 2 (Homo sapiens) (UniProt Q16832).
T2 sequence (whole entry): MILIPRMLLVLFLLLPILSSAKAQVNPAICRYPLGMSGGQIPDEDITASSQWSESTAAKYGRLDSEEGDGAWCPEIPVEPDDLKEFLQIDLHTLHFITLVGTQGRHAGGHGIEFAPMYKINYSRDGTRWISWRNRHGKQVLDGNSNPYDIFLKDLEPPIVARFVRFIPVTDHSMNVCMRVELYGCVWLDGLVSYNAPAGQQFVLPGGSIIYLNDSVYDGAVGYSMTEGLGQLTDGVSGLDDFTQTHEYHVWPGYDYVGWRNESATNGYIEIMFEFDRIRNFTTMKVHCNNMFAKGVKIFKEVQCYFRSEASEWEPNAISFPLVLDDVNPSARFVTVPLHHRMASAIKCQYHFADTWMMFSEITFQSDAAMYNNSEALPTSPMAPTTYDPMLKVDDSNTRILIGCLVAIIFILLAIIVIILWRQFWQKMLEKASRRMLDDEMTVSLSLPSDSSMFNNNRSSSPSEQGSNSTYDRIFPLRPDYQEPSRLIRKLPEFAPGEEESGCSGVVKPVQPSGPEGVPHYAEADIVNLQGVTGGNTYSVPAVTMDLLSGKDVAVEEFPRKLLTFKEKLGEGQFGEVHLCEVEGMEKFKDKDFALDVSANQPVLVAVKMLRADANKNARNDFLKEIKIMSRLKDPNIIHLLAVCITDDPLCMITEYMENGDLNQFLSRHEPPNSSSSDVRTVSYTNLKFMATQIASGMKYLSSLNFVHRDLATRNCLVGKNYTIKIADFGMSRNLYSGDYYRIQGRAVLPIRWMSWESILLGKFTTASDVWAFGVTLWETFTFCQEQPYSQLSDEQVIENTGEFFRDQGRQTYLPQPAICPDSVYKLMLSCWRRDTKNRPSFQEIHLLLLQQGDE
Particulars: at 0.1 µM.

Test [13] addresses T2, Discoidin domain-containing receptor 2 (Homo sapiens). As to conditions: at 1 µM.
In test [14] the target is Epidermal growth factor receptor (Homo sapiens) (UniProt P00533). Particulars: at 0.1 µM.
The target is the same in test [15]. As to conditions: at 1 µM.
For test [16], the system named is Epidermal growth factor receptor (Homo sapiens), P00533 [L858R]. As to conditions: at 0.1 µM.
Test [17] has the same test system. Particulars: at 1 µM.
The subject of test [18] is Epidermal growth factor receptor (Homo sapiens), P00533 [L861Q]. Particulars: at 0.1 µM.
Test [19] shares this test system. Particulars: at 1 µM.
For test [20], the system named is Epidermal growth factor receptor (Homo sapiens), P00533 [T790M]. Particulars: at 0.1 µM.
Sequence of Epidermal growth factor receptor (Homo sapiens), P00533 [T790M] (P00533 whole entry T790M): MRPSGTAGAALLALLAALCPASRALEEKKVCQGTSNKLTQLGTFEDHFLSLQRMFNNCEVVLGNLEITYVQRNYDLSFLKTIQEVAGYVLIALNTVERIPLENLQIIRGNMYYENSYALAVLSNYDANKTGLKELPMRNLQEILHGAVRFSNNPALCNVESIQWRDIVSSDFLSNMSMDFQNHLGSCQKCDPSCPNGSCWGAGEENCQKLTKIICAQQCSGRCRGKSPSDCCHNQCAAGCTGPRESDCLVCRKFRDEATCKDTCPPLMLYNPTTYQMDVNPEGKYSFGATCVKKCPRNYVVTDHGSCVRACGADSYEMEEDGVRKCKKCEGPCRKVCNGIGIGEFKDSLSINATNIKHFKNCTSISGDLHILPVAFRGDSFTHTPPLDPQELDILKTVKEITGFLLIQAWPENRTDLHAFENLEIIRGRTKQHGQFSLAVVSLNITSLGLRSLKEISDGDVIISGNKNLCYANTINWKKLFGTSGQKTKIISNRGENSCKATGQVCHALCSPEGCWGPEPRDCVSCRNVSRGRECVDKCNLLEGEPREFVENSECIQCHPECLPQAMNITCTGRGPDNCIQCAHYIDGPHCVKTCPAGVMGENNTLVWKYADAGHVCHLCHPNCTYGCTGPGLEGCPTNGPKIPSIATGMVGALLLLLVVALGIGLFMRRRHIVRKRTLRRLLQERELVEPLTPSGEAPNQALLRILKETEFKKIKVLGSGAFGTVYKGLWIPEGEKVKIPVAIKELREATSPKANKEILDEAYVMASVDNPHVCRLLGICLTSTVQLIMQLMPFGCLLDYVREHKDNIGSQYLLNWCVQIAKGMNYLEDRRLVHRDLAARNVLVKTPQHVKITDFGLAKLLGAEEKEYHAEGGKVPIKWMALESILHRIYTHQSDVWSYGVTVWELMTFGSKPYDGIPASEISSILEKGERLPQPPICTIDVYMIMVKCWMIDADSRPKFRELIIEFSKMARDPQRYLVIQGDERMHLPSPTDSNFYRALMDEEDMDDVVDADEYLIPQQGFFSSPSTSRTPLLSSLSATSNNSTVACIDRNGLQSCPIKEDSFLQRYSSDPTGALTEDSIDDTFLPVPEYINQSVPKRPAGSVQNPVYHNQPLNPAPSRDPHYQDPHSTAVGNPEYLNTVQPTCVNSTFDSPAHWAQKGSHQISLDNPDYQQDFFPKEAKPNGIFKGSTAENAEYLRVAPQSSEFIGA

Sequence of Tyrosine-protein kinase receptor UFO (Homo sapiens) (P30530 whole entry): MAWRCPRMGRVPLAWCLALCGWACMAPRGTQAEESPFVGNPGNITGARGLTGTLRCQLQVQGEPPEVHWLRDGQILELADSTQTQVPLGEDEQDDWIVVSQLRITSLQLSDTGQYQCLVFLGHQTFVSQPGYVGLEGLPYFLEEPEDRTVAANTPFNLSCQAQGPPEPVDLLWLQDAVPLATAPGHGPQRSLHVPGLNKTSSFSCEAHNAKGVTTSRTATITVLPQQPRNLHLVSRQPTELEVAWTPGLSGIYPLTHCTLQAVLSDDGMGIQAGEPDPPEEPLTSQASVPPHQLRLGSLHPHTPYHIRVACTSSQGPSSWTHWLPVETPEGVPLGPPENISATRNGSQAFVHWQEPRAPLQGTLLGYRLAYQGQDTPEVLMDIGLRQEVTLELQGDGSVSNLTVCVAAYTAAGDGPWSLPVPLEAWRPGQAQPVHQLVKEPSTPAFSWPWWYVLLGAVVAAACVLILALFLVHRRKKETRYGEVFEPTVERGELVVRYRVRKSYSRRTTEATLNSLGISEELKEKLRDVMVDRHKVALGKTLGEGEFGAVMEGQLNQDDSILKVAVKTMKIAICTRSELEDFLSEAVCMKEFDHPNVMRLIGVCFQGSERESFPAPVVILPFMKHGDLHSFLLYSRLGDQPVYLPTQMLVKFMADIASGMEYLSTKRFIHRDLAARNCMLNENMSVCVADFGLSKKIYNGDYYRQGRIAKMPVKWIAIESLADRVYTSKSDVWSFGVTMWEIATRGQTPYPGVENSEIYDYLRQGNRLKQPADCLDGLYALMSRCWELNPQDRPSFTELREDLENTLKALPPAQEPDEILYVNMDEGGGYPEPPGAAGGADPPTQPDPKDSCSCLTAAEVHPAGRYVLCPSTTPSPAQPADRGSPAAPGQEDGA
Sequence of Tyrosine-protein kinase BTK (Homo sapiens) (Q06187 whole entry): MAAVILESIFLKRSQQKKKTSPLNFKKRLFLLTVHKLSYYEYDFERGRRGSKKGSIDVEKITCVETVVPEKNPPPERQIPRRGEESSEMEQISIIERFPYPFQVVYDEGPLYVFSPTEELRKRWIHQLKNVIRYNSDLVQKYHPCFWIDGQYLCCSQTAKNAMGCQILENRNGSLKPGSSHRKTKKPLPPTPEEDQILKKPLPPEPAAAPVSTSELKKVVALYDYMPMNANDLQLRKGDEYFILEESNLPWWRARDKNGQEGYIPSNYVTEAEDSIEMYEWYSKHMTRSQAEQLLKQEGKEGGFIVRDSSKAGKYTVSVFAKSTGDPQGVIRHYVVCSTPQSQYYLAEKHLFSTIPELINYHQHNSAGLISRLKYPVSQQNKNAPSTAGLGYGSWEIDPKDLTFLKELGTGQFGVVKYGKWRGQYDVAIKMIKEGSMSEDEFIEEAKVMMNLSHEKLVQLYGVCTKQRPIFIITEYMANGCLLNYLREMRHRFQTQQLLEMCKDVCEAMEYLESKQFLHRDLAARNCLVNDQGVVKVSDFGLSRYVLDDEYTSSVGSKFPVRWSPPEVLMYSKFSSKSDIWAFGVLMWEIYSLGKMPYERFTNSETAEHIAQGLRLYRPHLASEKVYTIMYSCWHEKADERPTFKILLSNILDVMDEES
Sequence of Epidermal growth factor receptor (Homo sapiens), P00533 [L858R] (P00533 whole entry L858R): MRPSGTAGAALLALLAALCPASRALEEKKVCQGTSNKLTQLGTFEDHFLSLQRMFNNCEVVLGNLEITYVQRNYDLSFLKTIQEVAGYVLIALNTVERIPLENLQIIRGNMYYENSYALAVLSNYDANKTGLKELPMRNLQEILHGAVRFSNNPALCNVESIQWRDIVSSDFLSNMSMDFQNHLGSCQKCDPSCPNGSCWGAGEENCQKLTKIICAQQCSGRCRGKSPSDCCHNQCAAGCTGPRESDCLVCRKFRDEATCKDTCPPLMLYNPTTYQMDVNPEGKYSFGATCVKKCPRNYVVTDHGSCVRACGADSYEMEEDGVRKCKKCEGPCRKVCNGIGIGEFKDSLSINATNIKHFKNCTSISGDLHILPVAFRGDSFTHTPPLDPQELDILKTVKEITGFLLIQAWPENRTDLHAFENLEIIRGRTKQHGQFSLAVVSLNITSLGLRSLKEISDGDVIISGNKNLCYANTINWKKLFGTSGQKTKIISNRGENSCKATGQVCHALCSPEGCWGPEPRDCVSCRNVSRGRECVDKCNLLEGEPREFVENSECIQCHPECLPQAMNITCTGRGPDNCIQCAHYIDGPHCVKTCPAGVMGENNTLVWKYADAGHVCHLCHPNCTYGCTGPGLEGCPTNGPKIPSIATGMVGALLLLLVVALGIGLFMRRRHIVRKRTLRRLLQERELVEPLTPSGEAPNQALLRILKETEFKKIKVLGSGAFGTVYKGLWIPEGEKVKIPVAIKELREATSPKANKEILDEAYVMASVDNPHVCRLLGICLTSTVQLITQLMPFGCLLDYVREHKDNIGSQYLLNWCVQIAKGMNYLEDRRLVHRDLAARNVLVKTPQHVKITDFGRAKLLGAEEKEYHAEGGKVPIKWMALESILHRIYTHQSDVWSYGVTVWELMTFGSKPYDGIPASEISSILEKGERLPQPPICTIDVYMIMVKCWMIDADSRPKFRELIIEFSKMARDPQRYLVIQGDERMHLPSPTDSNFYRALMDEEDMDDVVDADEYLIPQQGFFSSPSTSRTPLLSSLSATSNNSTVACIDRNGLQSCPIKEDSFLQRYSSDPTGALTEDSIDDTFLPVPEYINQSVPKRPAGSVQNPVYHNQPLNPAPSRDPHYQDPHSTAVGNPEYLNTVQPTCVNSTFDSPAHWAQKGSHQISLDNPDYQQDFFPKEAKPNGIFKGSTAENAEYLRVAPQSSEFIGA
Sequence of Tyrosine-protein kinase Blk (Homo sapiens) (P51451 2-505 limits assumed): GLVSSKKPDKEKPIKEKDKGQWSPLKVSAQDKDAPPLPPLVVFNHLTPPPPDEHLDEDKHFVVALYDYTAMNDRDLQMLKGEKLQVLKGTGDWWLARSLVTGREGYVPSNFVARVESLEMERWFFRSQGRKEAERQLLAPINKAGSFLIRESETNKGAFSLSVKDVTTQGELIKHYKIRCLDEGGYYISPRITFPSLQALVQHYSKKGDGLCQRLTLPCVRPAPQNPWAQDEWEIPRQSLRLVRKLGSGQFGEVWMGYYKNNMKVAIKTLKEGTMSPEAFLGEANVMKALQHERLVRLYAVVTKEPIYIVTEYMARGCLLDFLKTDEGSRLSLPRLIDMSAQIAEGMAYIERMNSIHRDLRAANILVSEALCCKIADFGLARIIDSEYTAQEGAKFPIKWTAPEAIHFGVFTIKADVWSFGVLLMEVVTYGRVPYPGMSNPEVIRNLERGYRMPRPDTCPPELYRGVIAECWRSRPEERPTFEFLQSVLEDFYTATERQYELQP
Sequence of Protein-tyrosine kinase 6 (Homo sapiens) (Q13882 whole entry, looked up): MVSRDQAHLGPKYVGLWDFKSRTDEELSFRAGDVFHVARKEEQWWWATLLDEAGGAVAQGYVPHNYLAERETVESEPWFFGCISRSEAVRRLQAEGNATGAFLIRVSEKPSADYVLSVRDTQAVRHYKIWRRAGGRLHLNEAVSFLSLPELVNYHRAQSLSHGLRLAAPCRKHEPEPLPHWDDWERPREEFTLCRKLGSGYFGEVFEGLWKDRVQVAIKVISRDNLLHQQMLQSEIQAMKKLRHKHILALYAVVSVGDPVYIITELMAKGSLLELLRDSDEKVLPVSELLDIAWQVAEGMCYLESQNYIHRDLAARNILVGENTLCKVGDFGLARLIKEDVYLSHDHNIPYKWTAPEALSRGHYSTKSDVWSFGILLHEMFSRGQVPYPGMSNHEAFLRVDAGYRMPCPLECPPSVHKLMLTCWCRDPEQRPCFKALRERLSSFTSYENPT

In general, inhibition refers to the change of the read-out against control, counted positive when it falls. With `NS(=O)(=O)c1ccc(N/N=C2\C(=O)Nc3ccc(C(=O)NCc4ccncc4)cc32)cc1`, the inhibition in [1] was -5.22%; in [2] it was 2.64%; in test [3], 13.4%; in test [4], -3.52%; in test [5] it was 4.33%; in test [6], 1.97%. The inhibition is 4.41% in test [7]; 0.85% in [8]; 0.4% in test [9]; 2.94% in [10]; 7.78% in test [11]; -0.45% in [12]. Also, the inhibition was 3.57% in [13]; -0.63% in [14]; 5.5% in test [15]; 6.1% in test [16]; 4.21% in test [17]; 4.5% in test [18]. Moreover, the inhibition was found to be 4.52% in test [19] and 2.35% in test [20].
Turning to `c1cnn2ncc(-c3ccnc(NCCCN4CCOCC4)n3)c2c1`, the inhibition in [1] was -4.37%; in [2], 1.7%; in [3], 2.58%; in test [4] it was -0.07%; in test [5] it was 2.01%; in test [6], 2.34%. Also, the inhibition in test [7] is 3.25%; in test [8], -1.19%; in test [9] it was -2.44%; in test [10], 5.75%; in test [11], 1.9%; in test [12] it was 2.03%. Also, the inhibition in [13] is 1.44%; in test [14], -0.42%; in [15] it was 0.23%; in [16], 3.41%; in test [17], 1.28%; in test [18] it was 1.28%. In addition, the inhibition in test [19] was 0.79%; in test [20], 0.73%.
On to `COc1cccc(Nc2nccc(-c3cnn4ncccc34)n2)c1`, for which the inhibition is 11.4% in test [1]; 2.91% in test [2]; 14% in test [3]; 9.52% in test [4]; 21.8% in test [5]; 1.39% in test [6]. Besides, the inhibition stood at 10.1% in test [7]; 0.35% in test [8]; 4.57% in test [9]; 4.74% in test [10]; 11.8% in [11]; 0.85% in [12]. Moreover, the inhibition is 4.16% in test [13]; -2.03% in test [14]; 5.8% in test [15]; 2.1% in test [16]; 9.34% in [17]; 1.66% in test [18]. Moreover, the inhibition in test [19] amounted to 3.56%; in test [20] it was 1.52%.
Turning to `FC(F)(F)CNc1nccc(-c2cnn3ncccc23)n1`, the inhibition was -3.11% in test [1]; 1.37% in [2]; 2.35% in test [3]; 4.12% in test [4]; 2.03% in test [5]; -1.25% in [6]. The inhibition in [7] was found to be 3.34%; in test [8], 0.18%; in test [9], 0.42%; in test [10] it was 2.81%; in test [11], 0.56%; in test [12], 1.12%. The inhibition in test [13] is 0.22%; in test [14] it was 1.39%; in test [15], 6.21%; in test [16], 2.83%; in test [17], 0.26%; in [18] it was 0.58%. Also, the results for the inhibition in [19] and in [20] were 0.31% and -0.49%, respectively.
In the case of `CN1CCN(Cc2ccc(-c3cc4ncnc(Nc5ccc(OCc6cccc(F)c6)c(Cl)c5)c4s3)o2)CC1`, the inhibition in test [1] was -0.55% and -6.25%; in test [2], 2.97% and 3.59%; in test [3] it was 13.3% and 15.7%; in [4], 1.68% and 6.37%; in test [5], 5.03% and 3.73%; in test [6] it was 6.28% and 7.91%. Moreover, the inhibition in [7] is 29.5% and 33.2%; in [8] it was -0.21% and -0.71%; in test [9] it was 2.04% and 2.62%; in test [10], 2.47% and 5.63%; in test [11], 12.6% and 17.7%; in [12], 1.16% and 0.39%. In addition, in [13], the inhibition is 1.23% and -0.86%.
With `Fc1ccc(Nc2nccc(-c3c(-c4ccc(C(F)(F)F)cc4)nn4ncccc34)n2)cc1F`, the inhibition in [1] was -7.82%; in test [2], 2.43%; in test [3] it was 2.03%; in test [4] it was 0.77%; in test [5], 5.09%; in test [6] it was 3.39%. Further, the inhibition stood at 0.92% in test [7]; 1.62% in [8]; 0.94% in [9]; 1.84% in [10]; 0.02% in test [11]; 0.84% in test [12]. For the same molecule, the inhibition was 1.01% in [13]; -6.64% in test [14]; 2.88% in test [15]; 4.49% in test [16]; 2.96% in test [17]; 2.39% in test [18]. Further, the inhibition in test [19] was -0.05%; in [20], 2.44%.
For the molecule `Cc1ccc(-c2cc3c(NC(=O)C4CC4)ncnc3o2)cc1`, the inhibition is -1.05% in test [1]; 3.18% in [2]; 12.7% in test [3]; -1.26% in [4]; 7.57% in test [5]; 4% in test [6]. In addition, the inhibition in [7] is 8.16%; in [8], 0.73%; in [9], 1.92%; in [10], 2.33%; in test [11], 2.78%; in test [12] it was 0.26%. The inhibition was 1.45% in [13]; 3.75% in test [14]; 8.67% in test [15]; 3.53% in test [16]; 2.75% in test [17]; 2.3% in test [18]. In addition, the inhibition in [19] came to 4.69%; in test [20] it was 1.98%.
